A selection: hits, their analogues and other compounds. The true share with any hit is near 2.4%.
FEN1 inh = human FEN1 inhibition; Potency, µM (titrated, usually from 114 µM), actives largely listed as inhibitors; Recombinant FEN1 flap cleavage, fluorescence, 15 min; AID 588795; actives 0.35% (n = 390,000); P39748; also: nearly all actives have a fitted effect of over 65% in size
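FEN1 at 10 nM preincubated with compounds 15 min at room temperature, then flap DNA substrate added at 50 nM final. Signal read at 0 and 15 min; concentration-response fitted with four-parameter Hill equation.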
WRN helicase inh = blocks human WRN helicase; Q14191; WRN helicase unwinding, fluorescent forked duplex, kinetic; Potency, µM (titrated, usually from 114 µM), actives largely listed as inhibitors; actives 0.46% (n = 360,000); also: nearly all actives have a fitted effect of over 55% in size
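Enzyme (20 nM final) and test compound sit together 15 min at room temperature before substrate addition. Substrate is a single-forked duplex oligonucleotide (100 nM) labelled with fluorophore and quencher, with 2 mM ATP; helicase unwinding raises red fluorescence, read kinetically.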
Pol beta inh = blocks human DNA polymerase beta activity | P06746 | Pol beta primer extension/strand displacement, fluorescence kinetic | Potency, µM (titrated, usually from 114 µM), hits mostly inhibitors | actives 1.3% (n = 340,000)
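Curves were derived by four-parameter Hill fits of normalized qHTS data. The kinetic fluorescent primer-extension read was taken at 0 and 10 min after 50 nM substrate, following a 15 min room-temperature preincubation of 10 nM enzyme with compounds.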
Pol iota inh = DNA polymerase iota (human) inhibition; Q9UNA4; Pol iota fluorescent replication assay, 10 min; Potency, µM (doses to about 115 µM), usual class: inhibitors; actives 1% (n = 390,000); AID 588590
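Pol iota at 10 nM preincubated 15 min with compounds at room temperature; reaction started with fluorescent substrate, 50 nM final. Fluorescence read kinetically at 0 and 10 min; buffer-only wells as negative control.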
POLH inh = DNA polymerase eta (human) inhibition; Potency, µM (highest dose often 114 µM), hits mostly inhibitors; AID 588591; recombinant Pol eta, fluorescent DNA replication assay; actives 1.2% (n = 390,000)
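Pol eta (10 nM) was preincubated with compounds for 15 min at room temperature, after which fluorescent replication substrate (50 nM final) was added to start the reaction. Fluorescence was read kinetically at 0 and 10 min.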
Pol kappa inh = inhibitors of human DNA polymerase kappa; AID 588579; actives 0.53% (n = 400,000); purified Pol kappa, fluorescent DNA synthesis assay, 10 min; Q9UBT6; Potency, µM (doses to about 107 µM), hits mostly inhibitors
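50 nM final substrate added after 15 min RT preincubation of 10 nM Pol kappa with compound; fluorescence read at 0 and 10 min.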
Numbers stand for hits; 0 = inactive; ? = inconclusive; - = not tested or not shown; [ ] = remark or other dose. Calls follow the shape of the dose curve; as a rule, active = well fitted curve in the direction sought with a large enough effect; inconclusive = small, poorly fitted or top-dose-only effect, or another doubt; inactive = no such curve, though single readings can be large; an effect the other way counts as inactive or inconclusive.

SMILES | FEN1 inh | WRN helicase inh | Pol beta inh | Pol iota inh | POLH inh | Pol kappa inh
CCCCNC(=O)c1c(-c2ccccc2)c(-c2ccccc2)nn(C)c1=O | 0 | - | 0 | 0 | 0 | 0
CCN(CC)c1ccc(/C=C2/SC(=O)N(C(C)C)C2=O)o1 | 0 | 0 | 0 | 0 | 0 | 0
COc1cc2nc(N3CCNCC3)nc(N)c2cc1OC | 56.2µM | ? | ? | 0 | ? | ?
O=C(N/N=C/c1ccc(F)cc1)c1cc(-c2ccccn2)nc2ccccc12 | 0 | 0 | - | 0 | 0 | 0
Cc1ccc(OCc2cc(=O)n3c(-c4ccccc4)csc3n2)cc1 | 0 | - | 20µM | 56.2µM | ? | ?
CCCc1cc2c(-c3ccccc3)cc(=O)oc2cc1OCc1ccc(C(=O)O)o1 | 0 | 0[11.6 µM] | ? | 0 | 79µM | 0
COc1ccc(-c2coc3cc(O)ccc3c2=O)c(OC)c1O | - | - | - | - | - | 0
CN(C)C(=O)c1ccc(-c2nc(NCc3cccnc3)c3ccccc3n2)cc1 | - | - | - | - | - | 0
CSc1nc(Nc2ccc(C)cc2C)cc(-c2ccccc2)n1 | 0 | - | 0 | 0 | 0 | 0
O=C(Cc1cccs1)Nc1ccccc1F | 0 | 0 | 0 | 0 | 0 | 0
Cc1c(CC(=O)N2CCCCC2)c(=O)oc2cc3occ(C(C)(C)C)c3cc12 | 0 | - | 0 | 0 | 0 | 0
CCc1ccc(NC(=O)CS(=O)CC(=O)Nc2ccc(F)cc2F)cc1 (configuration not stated) | 0 | 0 | 39.8µM | ? | 0 | 0
CCOC(=O)C1Nc2ccc(C(=O)O)cc2C2C=CCC12 (configuration not stated) | 20µM | 28µM | 16µM | ? | 2.8µM | 10µM
Cc1oc2ncn(CC(C)C)c(=O)c2c1C(=O)NCCCN(Cc1ccccc1)C(C)C | 0 | - | 0 | 0 | 0 | 0
O=C(CSc1ccc(-c2ccco2)nn1)c1ccccc1 | 0 | ? | 11.2µM | 50.1µM | 0 | ?
CC1CC2(C)Oc3ccccc3C3OCC1(COC(=O)Nc1ccccc1)C(C)C32 (configuration not stated) | - | - | - | - | - | 0[19.4 µM]
Cc1nc(C)c(-c2ccc(SCC(=O)Nc3ccc(Cl)c(Cl)c3)nn2)s1 | 0 | - | 0 | 0 | 0 | 0
O=C(CC1CCCCC1)N1CCCC(c2nc(-c3ccc(S(=O)(=O)N4CCCC4)cc3)no2)C1 (configuration not stated) | 0 | 0 | 35µM | ? | ? | 0
CC(C)c1ccc(NC(=O)CN2C(=O)COc3ccc(S(=O)(=O)N4CCCCC4)cc32)cc1 | 0 | - | 0 | 0 | 0 | 0
Cc1cccc(NC(=O)c2cc(-c3ccco3)nc3ccccc23)n1 | 0 | 0 | 0 | 0 | 0 | 0
O=C(c1ccc2ccccc2c1)N1CCN(S(=O)(=O)/C=C/c2ccccc2)CC1 | 0 | 0 | 0 | 0 | 0 | 0
N#CC1=C(c2ccc(-c3ccccc3)cc2)COC1=O | 0 | 0 | ? | ? | 89µM | 0
CCOc1ccc(NC(=O)c2ccc3c(SCC(=O)O)c4c(nc3c2)CCCC4)cc1 | 0 | 0 | 0 | 0 | ? | 0
CCOc1ccc(CN(C(=O)/C=C/c2ccco2)C2CCS(=O)(=O)C2)cc1 (configuration not stated) | 0 | 0 | ? | ? | 0 | 0
Cc1cccc(C)c1NC(=O)/C(C#N)=C/c1ccc(-c2ccc(C(=O)O)cc2)o1 | 0 | 0 | ? | 0 | 50µM | ?
SMILES | FEN1 inh | WRN helicase inh | Pol beta inh | Pol iota inh | POLH inh | Pol kappa inh
CCOc1ccc(NS(=O)(=O)c2ccc3[nH]cc(C(=O)NC4CCCC4)c(=O)c3c2)cc1 | 0 | - | ? | ? | 0 | 0
C#CCOCCOCCOCCNc1nc(N2CCN(C(=O)Cn3cc(CCCCN)nn3)CC2)nc(N2CCN(C(=O)Cn3cc(CC(C)O)nn3)CC2)n1 (configuration not stated) | 0 | 0 | 0 | 0 | 0 | 0
NC(=O)c1ccsc1NC(=O)COC(=O)c1cc(=O)[nH]c2ccccc12 | 0 | ? | - | ? | 39.8µM | 0
C#CCOCCOCCOCCNc1nc(N2CCN(C(=O)CCCCCCCCCCNC(=O)Cn3cc(CCCCCN)nn3)CC2)nc(N2CCN(C(=O)CCCCCCCCCCNC(=O)Cn3cc(C[C@@H](C)O)nn3)CC2)n1 | 79µM | 25µM | - | 0 | ? | 0
Oc1ccc(Nc2nc3ccccc3nc2Nc2ccc(O)cc2)cc1 | ? | 0 | 40µM | ? | ? | 0
C(=C\c1ccc2ccccc2n1)/c1ccccc1 | 0 | 0 | 0 | 0 | 0 | 0
COc1cc2nc(N3CCCN(C)CC3)nc(NC3CCOCC3)c2cc1OC | 0 | - | - | 0 | - | 0
COc1cc(/C=C/C(=O)c2ccc3c(c2)OCO3)cc(Cl)c1O | 0 | 0[11.6 µM] | 40µM | 20µM | 40µM | ?
Fc1ccc(/C=N/Nc2nccnc2Cl)cc1 | 0 | 0 | 0 | 0 | 0 | 0

High-throughput results deposited in PubChem by National Center for Advancing Translational Sciences (NCATS).
